# Screening results (PubChem BioAssay)
# This excerpt belongs to a sample that is enriched for hits.
# nsP2pro inh: blocks chikungunya virus nsP2 protease peptide cleavage; Q8JUX6; FRET peptide cleavage, nsP2pro, fluorescence 1 h; Potency, µM (top dose mostly 24.9 µM), for inactives: top-dose activity change, negative = inhibition, actives largely listed as inhibitors; 31,000 tested, 1.1% active; note: nearly all actives have a fitted effect of over 60% in size
#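 Enzyme 150 nM, substrate 2.5 uM (both final); Tris-HCl 10 mM pH 8.0 + 0.01% Tween 20; cpd up to 25 uM, 7 pts; 15 min preinc., 1 h RT; fluorescence ex 525/em 598.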
# nsP2 cell sec: cell-based CHIKV nsP2 protease inhibition, secondary. Potency, µM (series often up to 51.1 µM), for the others: top-dose activity change, negative = inhibition, usual class: inhibitors. shares compounds with nsP2pro inh. AID 1964100. 450 tested, 10% active. cell-based CHIKV nsP2 protease reporter assay; note: nearly all actives have a fitted effect of over 70% in size
# NSP2 full ctr: inhibits full-length CHIKV NSP2 enzyme | shares compounds with nsP2pro inh | Full-length CHIKV NSP2 protease enzymatic counterscreen | Potency, µM (doses to about 50.7 µM), without a hit: at the top dose activity change, negative = inhibition, usual class: inhibitors | 410 tested, 39% active | AID 1964101; note: nearly all actives have a fitted effect of over 65% in size
# Furin counterscr: human furin inhibition, counterscreen for nsP2pro inhibitors; shares compounds with nsP2pro inh; Recombinant human furin enzymatic counterscreen, fluorogenic substrate; Potency, µM (titrated, usually from 50.6 µM), without a hit: at the highest dose activity change, negative = inhibition, usual class: inhibitors; 410 tested, 6% active
# Target sequence (P09958 whole entry, looked up): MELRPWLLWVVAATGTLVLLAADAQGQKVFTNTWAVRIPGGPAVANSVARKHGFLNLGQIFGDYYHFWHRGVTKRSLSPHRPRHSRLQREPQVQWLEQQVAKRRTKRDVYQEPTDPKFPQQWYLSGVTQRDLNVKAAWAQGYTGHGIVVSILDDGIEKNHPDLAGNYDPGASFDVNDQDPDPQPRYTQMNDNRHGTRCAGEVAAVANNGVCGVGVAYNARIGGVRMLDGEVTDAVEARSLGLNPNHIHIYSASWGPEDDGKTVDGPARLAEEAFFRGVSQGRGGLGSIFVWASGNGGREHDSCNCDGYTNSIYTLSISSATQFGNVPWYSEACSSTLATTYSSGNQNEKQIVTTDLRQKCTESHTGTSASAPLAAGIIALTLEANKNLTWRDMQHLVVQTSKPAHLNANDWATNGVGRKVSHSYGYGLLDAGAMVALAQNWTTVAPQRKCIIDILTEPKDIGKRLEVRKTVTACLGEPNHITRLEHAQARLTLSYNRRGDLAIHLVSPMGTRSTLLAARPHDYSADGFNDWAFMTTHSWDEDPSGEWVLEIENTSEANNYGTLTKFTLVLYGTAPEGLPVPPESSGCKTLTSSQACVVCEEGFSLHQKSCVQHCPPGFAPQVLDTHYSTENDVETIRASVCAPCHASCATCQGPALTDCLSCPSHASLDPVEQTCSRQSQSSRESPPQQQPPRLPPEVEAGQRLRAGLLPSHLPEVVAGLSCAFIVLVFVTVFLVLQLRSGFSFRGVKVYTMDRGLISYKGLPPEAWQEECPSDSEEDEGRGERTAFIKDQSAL
# nsP2 NS23 pep: selectivity test for CHIKV nsP2 protease inhibitors: endogenous NS2/3 peptide. shares compounds with nsP2pro inh. Purified CHIKV nsP2 protease, endogenous NS2/3 peptide cleavage. Potency, µM (top dose mostly 51 µM), inactives show top-dose activity change, negative = inhibition, hits mostly inhibitors. 410 tested, 34% active; note: nearly all actives have a fitted effect of over 55% in size
# Papain counter: papain protease inhibition, counterscreen for nsP2pro inhibitors; shares compounds with nsP2pro inh; purified papain protease activity, enzymatic inhibition; Potency, µM (top dose mostly 51 µM), without a hit: at the highest dose activity change, negative = inhibition, hits mostly inhibitors; 410 tested, 5% active
# nsP2pro confirm: CHIKV nsP2 protease inhibition, confirmatory qHTS. 410 tested, 43% active. shares compounds with nsP2pro inh. Potency, µM (titrated, usually from 25.5 µM), inactives show at the top dose activity change, negative = inhibition, most hits filed as inhibitors. AID 1964105. CHIKV nsP2 protease enzymatic activity, qHTS; note: nearly all actives have a fitted effect of over 75% in size
# HCV NS3 4A cs: inhibits HCV NS3/4A protease in an nsP2pro selectivity counterscreen; shares compounds with nsP2pro inh; HCV NS3/4A protease biochemical counterscreen; Potency, µM (titrated, usually from 50.9 µM), most hits filed as inhibitors; 410 tested, 20% active; note: nearly all actives have a fitted effect of over 55% in size
# The depositor's hits bear a star; i = inactive; ? = inconclusive; ! = not confirmed by another sample; [ ] = remark or other dose. Calls come from the whole dose curve. % is set by controls: 0 for no effect and ±100 for the full control effect; potency is the fitted concentration of half-maximal effect.
SMILES,nsP2pro inh,others
CC1OC(O[C@H]2[C@@H](O)C[C@@]3(C)C([C@H](O)C[C@]4(C)C3CC=C3C5CC(C)(C)CC[C@]5(C(=O)OC5OC(CO)C(O)C(O)C5OC5OCC(OC6OCC(OC7OCC(O)C(O)C7O)C(O)C6O)C(OC6OCC(O)(CO)C6O)C5O)CC[C@]34C)[C@]2(C)CO)C(O)C(O)C1O (stereo partly drawn),-6%[5.1 µM],
Cc1ccc(-n2nc(C)c([C@@H]3C=C[C@@H](NC(=O)NC(C)C)C3)c2C)cc1Cl,-5%[39.2 µM],
Cc1ccc(-n2nc(C(=O)Nc3ccc(C)c(F)c3)c(=O)n(C)c2=O)cc1,-15%,
CC(C)(CO)C(O)C(=O)NCCCC(=O)O (stereo not drawn),-17%,
COc1ccc2nc(-c3ccccc3OC)sc2c1,i,
Cc1ccc(-n2nc(C)c3c(C(=O)O)cc(C)nc32)cc1,-15%,
Fc1ccc(-n2ncc3c(NCCCc4ccccc4)ncnc32)cc1,-13%,
COc1ccc(C)c2sc(N(Cc3cccnc3)C(=O)COc3ccccc3)nc12,-11%,
CCOc1ccc(C(=O)NC2CCN(c3cc(-c4ccc(OC)cc4)[nH]n3)C2)cc1OCC (stereo not drawn),i,
O=C(O)c1cc(N=Nc2ccc(O)c(C(=O)O)c2)ccc1O,-18%,
CC(C)N1C(=O)[C@@H]2[C@@H](CCN2C(=O)CCCC(=O)O)N(Cc2cccc(F)c2)C1=O,-1%[39.2 µM],
c1csc(CNc2ncnc3ccc(-c4ccc5c(c4)OCO5)cc23)n1,1%,
Cn1cc(CN2CCN(c3ccc(C#N)cn3)CC2)c(-c2ccccc2)n1,2%,
Cc1ccc(NS(=O)(=O)c2ccc3c(c2)N(C)C(=O)CC(=O)N3C)cc1Cl,-17%,
O=C(NCc1ccccc1)c1nc(S(=O)(=O)Cc2ccc(F)cc2)ncc1Cl,7.6µM*,nsP2 cell sec=0.46µM*;NSP2 full ctr=12µM*;Furin counterscr=-2%;nsP2 NS23 pep=5.2µM*;Papain counter=-4%;nsP2pro confirm=3.6µM*;HCV NS3 4A cs=?
Cc1ccc(F)c(C(=O)NC(C)c2cnn(-c3ccccc3)c2C)c1Cl (stereo not drawn),5%,
COc1ccc(CCNC(=O)C(C)C2CCOCC2)cc1OC (stereo not drawn),-1%,
CN(C)c1cccc(-c2ncc(F)c(N3CCC(C(N)=O)CC3)n2)c1,?,nsP2 cell sec=50%;NSP2 full ctr=3%;Furin counterscr=-2%;nsP2 NS23 pep=4%;Papain counter=-8%;nsP2pro confirm=14%;HCV NS3 4A cs=i
O=C1c2c(O)cccc2Cc2cccc(O)c21,26%,
Cn1cccc1-c1noc(C2CCN(C(=O)COc3ccc(F)cc3)CC2)n1,i,
CC(=O)N1CCN(C(=O)c2ccc3oc(-c4ccccn4)nc3c2)CC1,-9%,
CCCOc1ccc(C(=O)Nc2cc(-c3nc4ccccc4[nH]3)ccc2C)cc1,-11%,
O=C(Nc1nnc(N2CCCC2)s1)Nc1cc(F)ccc1F,-23%,
CCc1ccccc1NC(=O)Cn1c(=O)n(C(C)C)c(=O)c2oc3ccccc3c21,-16%,
Oc1c(C(c2ccccc2F)N2CCC3(CC2)OCCO3)sc2nc(-c3ccco3)nn12 (stereo not drawn),-19%,
SMILES,nsP2pro inh,others
COC[C@H]1C[C@@H](NC(=O)Nc2ccc(F)cc2)[C@H](O)[C@@H]1O,-18%[39.2 µM],
CCOC(=O)c1cccc(NC(=O)Cn2nc3c(cc2=O)CCCC3)c1,-3%,
C(#Cc1nc2ncccc2nc1OCCN1CCCC1)c1ccccc1,7µM*,nsP2 cell sec=?;NSP2 full ctr=18µM*;Furin counterscr=23µM*;nsP2 NS23 pep=16µM*;Papain counter=98%;nsP2pro confirm=8µM*;HCV NS3 4A cs=i
CC(C)N1Cc2ccc(Nc3nn4c(=O)c5ccccc5nc4s3)cc2C1,-19%,
CO/N=C(/C(=O)N[C@@H]1C(=O)N2C(C(=O)OCOC(=O)C(C)(C)C)=C(C)CS[C@H]12)c1csc(N)n1,-25%,
CC[C@H](NC(C)C)[C@H](O)c1ccc(O)c2[nH]c(=O)ccc12,-9%,
Oc1cc2c(cc1CN1CCN(c3ncccn3)CC1)OCO2,10µM*,nsP2 cell sec=-29%;NSP2 full ctr=?;Furin counterscr=-4%;nsP2 NS23 pep=16µM*;Papain counter=-3%;nsP2pro confirm=7.1µM*;HCV NS3 4A cs=?
C=C(C)C(=O)OC1CC(CO)CCC/C(CO)=C/C2OC(=O)C(=C)C21 (stereo not drawn),-20%,
COc1cc2nc(-c3ccc(N4CCN(C)CC4)cc3)nc(NCCN3CCOCC3)c2cc1OC,-5%,
Cc1nn(C)c2c1c(-c1ccccc1)cc(=O)n2Cc1ccc(Cl)cc1,-27%,
CN(c1ccc(NC(=O)Nc2ccc(OC(F)(F)F)cc2)cc1)c1ccnc(Nc2cccc(S(N)(=O)=O)c2)n1,0%,
COc1ccc(/C=C/C(=O)N2CCCC2)cc1,7%,
Cc1nc(-c2ccco2)cc([C@H]2CN3CC[C@H]2C[C@@H]3CNC(=O)NC2CCCCC2)n1,8.9µM*,nsP2 cell sec=31%;NSP2 full ctr=13µM*;Furin counterscr=?;nsP2 NS23 pep=17µM*;Papain counter=-8%;nsP2pro confirm=13µM*;HCV NS3 4A cs=8.4µM*
Cc1c(CC(=O)NCc2ccc(F)cc2)c(=O)oc2cc(O)c(Cl)cc12,-15%,
Oc1cc(Nc2ccc(N3CCCCC3)cc2)cc2cccnc12,i,
CC1=CC(=O)c2ccccc2C1=O,?,nsP2 cell sec=-11%;NSP2 full ctr=-14%;Furin counterscr=3%;nsP2 NS23 pep=?;Papain counter=-20%;nsP2pro confirm=4%;HCV NS3 4A cs=i
CCC[C@H](NC(=O)[C@@H]1[C@H]2CCC[C@H]2CN1C(=O)[C@@H](NC(=O)[C@@H](NC(=O)c1cnccn1)C1CCCCC1)C(C)(C)C)C(=O)C(=O)NC1CC1,3.9µM*!,nsP2 cell sec=172%;NSP2 full ctr=12µM*;Furin counterscr=-4%;nsP2 NS23 pep=?;Papain counter=0.026µM*;nsP2pro confirm=3.6µM*;HCV NS3 4A cs=0.052µM*
